Measurements from PubChem BioAssay (NCI).
Compounds without any hit were thinned out: in the full panel of roughly 83,000, 20% have a hit.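 Activity criterion: percent growth below 10, measured after cells in 96-well plates were exposed to a single compound concentration for 48 hours.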 Values without a mark were called inactive. Activity calls are given as the source filed them.

What follows are compounds tested on SK-MEL-5 melanoma (assay: NCI-60 one-dose screen, 48 h (100 = growth as untreated, 0 = no growth, -100 = all killed)). Conditions: 10 µM unless noted.

For `Cc1nn(-c2ccccc2)c2nc(C)n(-c3ccc(Br)cc3)c(=O)c12`, the growth was 5.34% (active).
`O=S(=O)(Nc1ccc(Cl)cc1Cl)c1ccc(-c2cnc(C3CC3)o2)cc1` was tested, and the growth was 8.59% (active).
With `COc1ccc(-c2csc(NC(=O)CN3CCN(c4cc5c(cc4F)c(=O)c(C(=O)O)cn5C4CC4)CC3)n2)cc1` the growth was -24.6% (active).
For `CC/C=C\C[C@H](O)C/C=C1/C(=O)C=C[C@@H]1C/C=C\CCCC(N)=O`, the growth was -94.8% (active).

First: CCOC(=O)C(CC)n1c(=O)c2cc(OC)c(OC)cc2c2cnc3[nH]ccc3c21 (centres undefined)
Second: Cc1cccc(NC(=O)c2sc3nc4c(cc3c2N)C(=O)CCC4)c1
The growth of the first is higher: 80.9% for the first, 22.8% for the second.

Compared with `CC(=O)N1CC(Nc2ccc(OC(F)(F)F)cc2)=CC1=O`, `COc1ccc(-c2cc(NC(=O)Nc3ccc(O)cc3)no2)cc1` is higher in growth: 21.2% for the first, 82.3% for the second.

First: Oc1ccccc1/C=N/Nc1ccc2ccccc2n1
Second: Oc1ccc(Nc2nccc(-c3ccc4ccccc4c3)n2)cc1
The growth of the first is higher: 51.3% for the first, 39.8% for the second.

Compared with `O=[N+]([O-])c1cccc(C2CC(c3ccccc3)=Nc3ccccc3S2)c1` (centres undefined), `O=C1Nc2ccccc2/C1=C/C(=N/c1nnc(-c2ccccc2)s1)c1ccccc1` is lower in growth: 94.8% for the first, 93.9% for the second.

Compared with `CCCCCC(=O)N(CCCC)CCCC`, `CCCCCN(CCCCC)CCC[C@@H](C)[C@H]1CC[C@H]2[C@@H]3[C@H](OCCCN)C[C@@H]4C[C@H](OCCCN)CC[C@]4(C)[C@H]3C[C@H](OCCCN)[C@]12C` is lower in growth: 98.6% for the first, 25.1% for the second.

First: CCCNc1nc(SC)nc(-c2cccc(N)c2)c1C#N
Second: Nc1ccc(Nc2nccc(-c3ccc4ccccc4c3)n2)cc1
The growth of the first is higher: 97.2% for the first, 47.3% for the second.

Going from `CC(=O)OCC(=O)C1CCC=CC1OC(C)=O` (centres undefined) to `C[C@@H]1CC[C@@H]2[C@@H]1[C@H](OC(=O)/C=C/c1ccccc1)[C@]1(c3ccccc3)C[C@@H](OC(=O)CO)[C@@]2(C)O1`, the growth falls from 97.7% to 94.8%.

Going from `O=C1/C(=C/c2ccc(Cl)cc2Cl)CN(S(=O)(=O)c2ccccc2)C/C1=C\c1ccc(Cl)cc1Cl` to `Cc1ccc(S(=O)(=O)n2cc(-c3csc(-c4cn(C)c5ncccc45)n3)c3ccccc32)cc1`, the growth falls from 47.5% to 39.4%.

Going from `COc1ccc(-c2nc(Nc3cc(C)[nH]n3)c3ccccc3n2)cc1` to `Cc1cc(Nc2nc(N3CCNCC3)nc3ccccc23)n[nH]1`, the growth rises from 69% to 95.8%.

Compared with `Cc1noc(C)c1-c1cc(O)cc(C(O)c2ccccc2)c1` (centres undefined), `Oc1cccc(Nc2nccc(-c3ccc4ccccc4c3)n2)c1` is lower in growth: 54.2% for the first, 32.5% for the second.

Going from `COc1ccc(C2CC(=O)Nc3c2c(C)nn3-c2nc3ccccc3[nH]2)cc1` (centres undefined) to `O=c1c2cccc3c(NC4CCCCC4)ccc(c32)c2nc3ccccc3n12`, the growth falls from 95.5% to 66.1%.

First: O=C(/C=C/c1ccc(B(O)O)cc1)/C=C/c1ccc(B(O)O)cc1
Second: CC(=O)C1=C(O)C=C2Oc3c(C(=O)/C=C/c4ccccc4)c(O)c(C)c(O)c3[C@]2(C)C1=O
The growth of the first is higher: 85.5% for the first, 10.1% for the second.

Going from `CC[C@H](Nc1cc(C)nc(N)n1)c1nc2cccc(NCc3ccc(C(=O)NO)cc3)c2c(=O)n1-c1ccccc1` to `O=C1NC(=O)C(CC(=O)n2c(-c3ccccc3)nc3ccccc32)C(=O)N1`, the growth rises from 30% to 101%.

Compared with `COc1c(Cl)cc(Cl)cc1Cl`, `O=C(N/N=C/c1ccc(O)cc1O)c1cccnc1` is lower in growth: 109% for the first, 39.3% for the second.

Compared with `CC1(C)OCC2OC3(C(=O)O)OC(C)(C)OC3C2O1` (centres undefined), `O=C(NC(Cc1ccccc1)C(=O)CCl)OCc1ccccc1` (centres undefined) is lower in growth: 105% for the first, 75.9% for the second.
